{"source": "the supplement of paper PMC10849652", "note": "Of roughly 7,900 targets only a part is listed; those with a hit were picked by preference. About 0.6% of all pairs of compound and target were hits.", "data": [{"compound": "CCn1cc(-c2ccnc3[nH]c(-c4cccc(CN(C)C)c4)cc23)c(-c2ccc(NC(=O)N(C)C)cc2)n1", "experiment": "log2 fold change, soluble protein after heating vs DMSO (PISA); higher = thermal stabilisation; K562 cells, 10 uM, 30 min; active = over 0.2 and 3.5 SD of the protein, either way, in both replicates (recomputed)", "how_it_was_run": "(§1)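 K562 cells at 2×10^6 cells/mL were treated for 30 min with 10 μM compound, and aliquots were heated for 3 min over 48°C-58°C before pooling. Extraction used PBS with 0.5% NP-40 at 4°C, and soluble protein was the supernatant after 21,000xg for 90 min, measured by TMTpro 16plex LC-MS/MS with channel sums equalised. Thermal stability values, relative to control samples and from duplicates, are log2 fold changes.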", "values": [{"target": "FAT1 (UniProt Q14517)", "sequence (Q14517 whole entry, looked up)": "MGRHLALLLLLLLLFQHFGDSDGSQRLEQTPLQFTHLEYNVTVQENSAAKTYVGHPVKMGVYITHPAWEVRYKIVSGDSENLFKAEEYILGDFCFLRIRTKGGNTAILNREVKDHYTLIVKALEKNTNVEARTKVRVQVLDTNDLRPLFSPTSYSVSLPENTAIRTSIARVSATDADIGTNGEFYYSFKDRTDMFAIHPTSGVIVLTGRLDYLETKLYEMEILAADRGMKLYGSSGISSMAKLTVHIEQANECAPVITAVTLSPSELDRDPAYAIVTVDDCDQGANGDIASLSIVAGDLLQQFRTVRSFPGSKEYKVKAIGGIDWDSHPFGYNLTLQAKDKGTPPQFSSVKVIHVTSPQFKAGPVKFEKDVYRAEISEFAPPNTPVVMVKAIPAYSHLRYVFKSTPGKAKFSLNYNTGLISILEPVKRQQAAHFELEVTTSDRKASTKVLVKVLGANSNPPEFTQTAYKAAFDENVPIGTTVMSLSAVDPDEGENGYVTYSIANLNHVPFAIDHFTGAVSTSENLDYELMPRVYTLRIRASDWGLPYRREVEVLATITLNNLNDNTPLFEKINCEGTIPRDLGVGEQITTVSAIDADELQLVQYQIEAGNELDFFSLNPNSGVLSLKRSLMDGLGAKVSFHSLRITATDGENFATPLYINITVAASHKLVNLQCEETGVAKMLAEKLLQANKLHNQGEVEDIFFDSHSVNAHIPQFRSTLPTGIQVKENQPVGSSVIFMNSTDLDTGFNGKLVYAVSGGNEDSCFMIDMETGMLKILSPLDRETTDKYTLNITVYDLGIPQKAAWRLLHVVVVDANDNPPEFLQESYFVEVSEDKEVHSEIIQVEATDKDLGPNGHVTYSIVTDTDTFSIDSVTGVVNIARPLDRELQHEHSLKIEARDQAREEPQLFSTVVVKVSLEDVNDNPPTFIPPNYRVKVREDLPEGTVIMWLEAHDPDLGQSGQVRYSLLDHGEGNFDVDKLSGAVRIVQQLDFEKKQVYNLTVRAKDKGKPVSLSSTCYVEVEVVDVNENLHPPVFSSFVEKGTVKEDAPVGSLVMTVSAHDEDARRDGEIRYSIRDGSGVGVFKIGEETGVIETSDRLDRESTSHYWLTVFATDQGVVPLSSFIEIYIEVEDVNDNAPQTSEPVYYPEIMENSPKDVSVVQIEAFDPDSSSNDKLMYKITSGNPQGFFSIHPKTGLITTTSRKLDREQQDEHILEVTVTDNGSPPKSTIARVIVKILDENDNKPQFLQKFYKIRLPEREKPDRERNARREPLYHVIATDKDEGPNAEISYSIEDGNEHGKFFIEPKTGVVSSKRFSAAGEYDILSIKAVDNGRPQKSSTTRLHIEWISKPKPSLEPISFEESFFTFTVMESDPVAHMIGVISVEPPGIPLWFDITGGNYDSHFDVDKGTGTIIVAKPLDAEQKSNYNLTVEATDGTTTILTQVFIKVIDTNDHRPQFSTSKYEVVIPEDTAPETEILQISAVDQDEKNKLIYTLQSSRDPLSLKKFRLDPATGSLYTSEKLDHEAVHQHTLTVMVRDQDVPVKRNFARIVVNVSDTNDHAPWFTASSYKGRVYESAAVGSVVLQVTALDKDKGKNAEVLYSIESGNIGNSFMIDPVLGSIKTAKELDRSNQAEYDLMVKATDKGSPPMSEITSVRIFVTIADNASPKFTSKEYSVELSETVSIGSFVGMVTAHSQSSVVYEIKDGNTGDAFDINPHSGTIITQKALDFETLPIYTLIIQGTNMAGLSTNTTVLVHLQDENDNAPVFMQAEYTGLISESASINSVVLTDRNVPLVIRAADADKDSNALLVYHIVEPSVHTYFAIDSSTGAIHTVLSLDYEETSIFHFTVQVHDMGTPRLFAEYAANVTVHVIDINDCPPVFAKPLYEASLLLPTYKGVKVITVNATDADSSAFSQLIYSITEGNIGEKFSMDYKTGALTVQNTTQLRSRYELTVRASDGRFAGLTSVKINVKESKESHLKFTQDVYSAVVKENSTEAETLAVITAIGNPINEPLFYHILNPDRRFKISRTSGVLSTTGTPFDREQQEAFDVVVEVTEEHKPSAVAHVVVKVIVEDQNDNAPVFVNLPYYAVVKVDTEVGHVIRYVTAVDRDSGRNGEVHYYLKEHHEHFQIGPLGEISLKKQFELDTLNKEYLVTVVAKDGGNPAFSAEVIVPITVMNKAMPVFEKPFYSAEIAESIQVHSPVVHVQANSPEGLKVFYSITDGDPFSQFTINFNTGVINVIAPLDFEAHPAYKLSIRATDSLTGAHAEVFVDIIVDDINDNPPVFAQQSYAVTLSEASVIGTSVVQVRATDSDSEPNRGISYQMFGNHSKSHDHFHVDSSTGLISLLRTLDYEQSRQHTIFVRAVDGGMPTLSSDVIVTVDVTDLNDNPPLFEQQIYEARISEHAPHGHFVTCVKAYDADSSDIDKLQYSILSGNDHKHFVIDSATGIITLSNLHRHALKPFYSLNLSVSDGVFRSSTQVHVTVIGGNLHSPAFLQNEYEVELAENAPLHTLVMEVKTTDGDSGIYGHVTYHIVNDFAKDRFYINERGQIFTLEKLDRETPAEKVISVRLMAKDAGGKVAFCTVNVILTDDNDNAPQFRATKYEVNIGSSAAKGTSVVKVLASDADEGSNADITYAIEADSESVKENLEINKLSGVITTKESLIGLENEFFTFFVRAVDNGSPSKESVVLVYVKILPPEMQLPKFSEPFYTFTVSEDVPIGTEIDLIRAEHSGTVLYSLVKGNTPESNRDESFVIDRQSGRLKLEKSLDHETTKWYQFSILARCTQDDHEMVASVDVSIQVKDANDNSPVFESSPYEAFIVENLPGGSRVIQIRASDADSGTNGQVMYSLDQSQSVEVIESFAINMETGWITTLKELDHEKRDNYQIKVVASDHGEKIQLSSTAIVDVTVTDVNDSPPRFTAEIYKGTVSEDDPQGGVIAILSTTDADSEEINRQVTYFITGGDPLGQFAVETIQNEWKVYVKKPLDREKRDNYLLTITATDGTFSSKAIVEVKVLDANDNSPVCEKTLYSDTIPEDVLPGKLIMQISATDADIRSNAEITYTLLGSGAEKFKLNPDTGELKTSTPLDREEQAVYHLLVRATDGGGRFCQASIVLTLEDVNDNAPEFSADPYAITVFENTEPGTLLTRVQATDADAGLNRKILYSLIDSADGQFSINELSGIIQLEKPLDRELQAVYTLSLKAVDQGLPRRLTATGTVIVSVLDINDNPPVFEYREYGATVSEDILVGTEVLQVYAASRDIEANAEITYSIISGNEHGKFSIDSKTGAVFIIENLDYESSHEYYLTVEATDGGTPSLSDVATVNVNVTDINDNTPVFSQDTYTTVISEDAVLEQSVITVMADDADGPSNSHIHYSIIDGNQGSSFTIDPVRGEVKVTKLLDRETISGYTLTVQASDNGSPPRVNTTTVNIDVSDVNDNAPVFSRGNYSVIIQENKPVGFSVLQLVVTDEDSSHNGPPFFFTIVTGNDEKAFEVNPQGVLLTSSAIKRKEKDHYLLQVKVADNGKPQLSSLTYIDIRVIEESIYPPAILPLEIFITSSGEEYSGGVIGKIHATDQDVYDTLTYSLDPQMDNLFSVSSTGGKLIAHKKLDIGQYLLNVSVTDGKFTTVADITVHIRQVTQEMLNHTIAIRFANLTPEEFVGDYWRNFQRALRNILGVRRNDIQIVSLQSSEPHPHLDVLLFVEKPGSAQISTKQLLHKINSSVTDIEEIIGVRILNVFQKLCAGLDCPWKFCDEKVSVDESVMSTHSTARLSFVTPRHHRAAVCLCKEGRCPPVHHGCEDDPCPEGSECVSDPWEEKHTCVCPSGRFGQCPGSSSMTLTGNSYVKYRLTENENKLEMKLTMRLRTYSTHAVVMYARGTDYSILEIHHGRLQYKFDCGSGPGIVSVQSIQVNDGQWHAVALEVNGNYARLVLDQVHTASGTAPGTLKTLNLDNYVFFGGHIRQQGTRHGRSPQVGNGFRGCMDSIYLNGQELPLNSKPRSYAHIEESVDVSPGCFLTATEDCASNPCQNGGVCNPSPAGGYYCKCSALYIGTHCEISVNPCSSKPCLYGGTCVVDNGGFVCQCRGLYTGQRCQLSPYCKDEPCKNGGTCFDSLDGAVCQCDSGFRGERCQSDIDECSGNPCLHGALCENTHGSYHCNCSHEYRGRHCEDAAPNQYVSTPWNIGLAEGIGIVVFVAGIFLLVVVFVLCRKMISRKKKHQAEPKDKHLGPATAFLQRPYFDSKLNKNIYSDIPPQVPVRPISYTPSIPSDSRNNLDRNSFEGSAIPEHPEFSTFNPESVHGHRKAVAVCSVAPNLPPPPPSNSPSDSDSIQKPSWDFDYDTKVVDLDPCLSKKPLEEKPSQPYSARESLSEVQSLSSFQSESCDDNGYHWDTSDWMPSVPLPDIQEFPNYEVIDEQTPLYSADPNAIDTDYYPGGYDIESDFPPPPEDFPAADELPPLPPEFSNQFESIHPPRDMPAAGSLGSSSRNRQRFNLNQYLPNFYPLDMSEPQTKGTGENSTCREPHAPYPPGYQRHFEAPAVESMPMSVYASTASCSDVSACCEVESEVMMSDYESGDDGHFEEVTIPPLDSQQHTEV", "log2 fold change": "-0.018 (inactive)"}, {"target": "GAB2 (UniProt Q9UQC2)", "log2 fold change": "0.034 (inactive)"}, {"target": "GLCCI1 (UniProt Q86VQ1)", "log2 fold change": "0.088 (inactive)"}, {"target": "FANCI (UniProt Q9NVI1)", "log2 fold change": "-0.093 (inactive)"}, {"target": "GALNT11 (UniProt Q8NCW6)", "log2 fold change": "0.015 (inactive)"}, {"target": "FDPS (UniProt P14324)", "log2 fold change": "-0.277 (inactive)"}, {"target": "HDAC1 (UniProt Q13547)", "log2 fold change": "0.019 (inactive)"}, {"target": "HDAC2 (UniProt Q92769)", "log2 fold change": "-0.001 (inactive)"}, {"target": "HDAC7 isoform 5 (UniProt Q8WUI4)", "log2 fold change": "-0.058 (inactive)"}, {"target": "GEMIN2 (UniProt O14893)", "log2 fold change": "0.013 (inactive)"}, {"target": "HPCAL1 (UniProt P37235)", "log2 fold change": "0.039 (inactive)"}, {"target": "HIP1R (UniProt O75146)", "log2 fold change": "-0.016 (inactive)"}, {"target": "HADHB (UniProt P55084)", "log2 fold change": "-0.223 (inactive)"}, {"target": "GHDC (UniProt Q8N2G8)", "log2 fold change": "-0.024 (inactive)"}, {"target": "FEN1 (UniProt P39748)", "log2 fold change": "-0.174 (inactive)"}, {"target": "GOPC (UniProt Q9HD26)", "log2 fold change": "0.149 (inactive)"}, {"target": "FDFT1 (UniProt P37268)", "sequence (P37268 whole entry, looked up)": "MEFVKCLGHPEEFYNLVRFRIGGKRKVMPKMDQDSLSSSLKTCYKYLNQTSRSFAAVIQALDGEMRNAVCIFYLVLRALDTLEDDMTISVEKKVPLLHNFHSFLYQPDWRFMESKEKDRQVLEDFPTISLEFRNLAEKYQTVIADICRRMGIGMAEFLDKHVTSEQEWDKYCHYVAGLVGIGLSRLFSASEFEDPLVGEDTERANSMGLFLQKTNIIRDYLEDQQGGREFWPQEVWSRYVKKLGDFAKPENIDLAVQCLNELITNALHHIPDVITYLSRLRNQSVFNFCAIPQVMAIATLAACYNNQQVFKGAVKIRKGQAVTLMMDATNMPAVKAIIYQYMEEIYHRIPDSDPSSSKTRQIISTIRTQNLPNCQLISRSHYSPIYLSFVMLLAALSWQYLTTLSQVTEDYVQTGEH", "log2 fold change": "-0.06 (inactive)"}, {"target": "GAK (UniProt O14976)", "log2 fold change": "0.11 (inactive)"}, {"target": "GSTP1 (UniProt P09211)", "log2 fold change": "0.012 (inactive)"}, {"target": "FOXO3 (UniProt O43524)", "log2 fold change": "-0.004 (inactive)"}, {"target": "FDXR isoform 7 (UniProt P22570)", "log2 fold change": "-0.144 (inactive)"}, {"target": "HNRNPH2 (UniProt P55795)", "log2 fold change": "0 (inactive)"}, {"target": "GLIPR2 (UniProt Q9H4G4)", "sequence (Q9H4G4 whole entry, looked up)": "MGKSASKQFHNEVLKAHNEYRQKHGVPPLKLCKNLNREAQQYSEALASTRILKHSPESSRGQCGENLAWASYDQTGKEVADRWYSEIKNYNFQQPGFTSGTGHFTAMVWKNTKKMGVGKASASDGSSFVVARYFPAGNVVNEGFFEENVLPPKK", "log2 fold change": "-0.032 (inactive)"}, {"target": "FIBP (UniProt O43427)", "log2 fold change": "-0.023 (inactive)"}, {"target": "HNRNPC isoform 2 (UniProt P07910)", "log2 fold change": "0.147 (inactive)"}, {"target": "FBXO7 (UniProt Q9Y3I1)", "log2 fold change": "-0.295 (active)"}, {"target": "GMEB1 (UniProt Q9Y692)", "log2 fold change": "-0.05 (inactive)"}, {"target": "FANCD2 isoform 1 (UniProt Q9BXW9)", "log2 fold change": "-0.055 (inactive)"}, {"target": "GPX4 (UniProt P36969)", "log2 fold change": "-0.025 (inactive)"}]}, {"compound": "CN(C)CC(=O)Nc1ccc2[nH]c(=O)c3ccccc3c2c1", "experiment": "log2 fold change, soluble protein after heating vs DMSO (PISA); higher = thermal stabilisation; K562 cells, 10 uM, 30 min; active = over 0.2 and 3.5 SD of the protein, either way, in both replicates (recomputed)", "how_it_was_run": "as §1", "values": [{"target": "FAT1 (UniProt Q14517)", "log2 fold change": "0.07 (inactive)"}, {"target": "GAB2 (UniProt Q9UQC2)", "log2 fold change": "-0.016 (inactive)"}, {"target": "GLCCI1 (UniProt Q86VQ1)", "log2 fold change": "-0.035 (inactive)"}, {"target": "FANCI (UniProt Q9NVI1)", "log2 fold change": "0.072 (inactive)"}, {"target": "GALNT11 (UniProt Q8NCW6)", "log2 fold change": "-0.079 (inactive)"}, {"target": "FDPS (UniProt P14324)", "log2 fold change": "0.111 (inactive)"}, {"target": "HDAC1 (UniProt Q13547)", "log2 fold change": "0.011 (inactive)"}, {"target": "HDAC2 (UniProt Q92769)", "log2 fold change": "-0.003 (inactive)"}, {"target": "HDAC7 isoform 5 (UniProt Q8WUI4)", "log2 fold change": "0.059 (inactive)"}, {"target": "GEMIN2 (UniProt O14893)", "log2 fold change": "0.019 (inactive)"}, {"target": "HPCAL1 (UniProt P37235)", "log2 fold change": "0.019 (inactive)"}, {"target": "FCHO1 (UniProt O14526)", "log2 fold change": "0.112 (inactive)"}, {"target": "HIP1R (UniProt O75146)", "log2 fold change": "-0.017 (inactive)"}, {"target": "HADHB (UniProt P55084)", "log2 fold change": "0.015 (inactive)"}, {"target": "GHDC (UniProt Q8N2G8)", "log2 fold change": "0.009 (inactive)"}, {"target": "FEN1 (UniProt P39748)", "log2 fold change": "0.155 (inactive)"}, {"target": "GOPC (UniProt Q9HD26)", "log2 fold change": "0.056 (inactive)"}, {"target": "FDFT1 (UniProt P37268)", "log2 fold change": "0.003 (inactive)"}, {"target": "GDE1 (UniProt Q9NZC3)", "log2 fold change": "-0.049 (inactive)"}, {"target": "ICMT (UniProt O60725)", "log2 fold change": "0.061 (inactive)"}, {"target": "GAK (UniProt O14976)", "log2 fold change": "0.382 (inactive)"}, {"target": "GSTP1 (UniProt P09211)", "log2 fold change": "-0.013 (inactive)"}, {"target": "FOXO3 (UniProt O43524)", "log2 fold change": "0.055 (inactive)"}, {"target": "FDXR isoform 7 (UniProt P22570)", "log2 fold change": "0.012 (inactive)"}, {"target": "HNRNPH2 (UniProt P55795)", "log2 fold change": "0.069 (inactive)"}, {"target": "GLIPR2 (UniProt Q9H4G4)", "log2 fold change": "-0.117 (inactive)"}, {"target": "FIBP (UniProt O43427)", "log2 fold change": "-0.043 (inactive)"}, {"target": "HNRNPC isoform 2 (UniProt P07910)", "log2 fold change": "-0.151 (inactive)"}, {"target": "FBXO7 (UniProt Q9Y3I1)", "log2 fold change": "0.029 (inactive)"}, {"target": "GPS2 (UniProt Q13227)", "log2 fold change": "0.068 (inactive)"}, {"target": "GGA2 (UniProt Q9UJY4)", "log2 fold change": "-0.021 (inactive)"}, {"target": "GMEB1 (UniProt Q9Y692)", "log2 fold change": "-0.045 (inactive)"}, {"target": "FANCD2 isoform 1 (UniProt Q9BXW9)", "log2 fold change": "0.026 (inactive)"}, {"target": "GPX4 (UniProt P36969)", "log2 fold change": "0.009 (inactive)"}, {"target": "IFITM3 (UniProt Q01628)", "log2 fold change": "0.175 (inactive)"}]}]}
